This assay can be described thus: HepG2 cell cytotoxicity, dose response, cytotoxicity control, cherry-picks, set 5 (AID 1053118).

Entries with a potency or affinity are not part of this list. Active and inactive are the calls of the source.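 Rule for the calls: active = fitted half-maximal concentration for ATP signal loss at most twice the top valid dose; inconclusive = flat curve between -70 and -30%, or an invalid fit; inactive = flat within ±30%, wrong direction, or potency past limit.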

Regarding `C[C@@H]1CN([C@@H](C)CO)C(=O)c2cc(NC(=O)CCCN(C)C)ccc2O[C@@H]1CN(C)Cc1ccc(-c2ccccc2)cc1`, the molecule was called inactive.
On to `COC(=O)C[C@H]1CC[C@H]2[C@@H](COc3ccc(NC(=O)Cc4cccs4)cc3C(=O)N2C)O1`, for which the call was inactive.
For `C[C@@H]1CN([C@@H](C)CO)C(=O)c2cc(-c3ccncc3)cnc2O[C@@H]1CN(C)C(=O)Cc1cccnc1`, the result was inactive.
Take `COCC(=O)Nc1ccc2c(c1)C(=O)N(C)[C@@H]1CC[C@H](CC(=O)NCc3ccccc3Cl)O[C@@H]1CO2`: the molecule was classed as inactive.
`C[C@H]1CN([C@@H](C)CO)C(=O)c2cccc(NC(=O)Nc3ccc(C(F)(F)F)cc3)c2O[C@H]1CN(C)C(=O)Nc1cccc2ccccc12`: the call was inactive.
As to `O=C(Nc1ccccc1F)N1C[C@H]2[C@@H](c3ccccc31)[C@H](CO)N2C(=O)C1CC1`, the molecule was classed as inactive.
Regarding `CCOC(=O)c1cnc(SCc2nc(N)nc(Nc3ccc(OC)cc3)n2)nc1N`, the call was inactive.
Consider `COC(=O)C[C@H]1CC[C@H]2[C@H](COc3ccc(NC(=O)Cc4cccs4)cc3C(=O)N2C)O1`, for which the result was inactive.
Take `C[C@H](O)C#Cc1ccc2c(c1)O[C@H](CN(C)C)[C@@H](C)CN([C@@H](C)CO)S2(=O)=O`: the molecule was called inactive.
For `COc1ccc(CCNC(=O)C2CCN(Cc3nc(-c4ccccc4F)oc3C)CC2)cc1OC` the value was “inactive”; for `COc1ccccc1CNc1nc(NCc2cnc(C)cn2)c2sccc2n1`, “inactive”.
For the molecule `COc1cccc(CN2CCN(C(=O)c3ccc(-c4ccccc4)cc3)CC2)c1OC`, the call was inactive.
As for `COC(=O)C[C@@H]1CC[C@@H]2[C@@H](COc3ccc(NC(=O)Cc4cccs4)cc3C(=O)N2C)O1`, the molecule was called inactive.
As for `Cc1ccc(C(O)c2ncc(-c3cccc4ccccc34)[nH]2)cc1F` (configuration not stated), the call was inactive.
With `CO[C@H]1CN(C)C(=O)c2cc(NC(=O)Nc3cc(Cl)cc(Cl)c3)ccc2OC[C@H](C)NC[C@@H]1C`, the call was inactive.
In the case of `CC(C)(C)[S@](=O)N1Cc2cc(C(=O)NCc3ccccc3F)nc(-c3cccc(-c4cncnc4)c3)c2[C@@H]1CCO` it was “inactive”; in that of `Cc1cc(C)c(S(=O)(=O)Nn2cnnc2)c(C)c1`, “inactive”; in that of `C[C@H]1CN([C@@H](C)CO)C(=O)c2cc(-c3ccccc3)cnc2O[C@H]1CN(C)C(=O)c1cccc(F)c1`, “inactive”.
Regarding `C[C@H](CO)N1C[C@H](C)[C@@H](CN(C)Cc2ccc(-c3ccccc3)cc2)Oc2ccc(NC(=O)CCCN(C)C)cc2C1=O`, the outcome was inactive.
`CCCCOc1ccc(C(C)NC(=O)C2CCCN(S(=O)(=O)CCC)C2)cc1` (configuration not stated): the molecule was called inactive.
For `S=C(NCC1CCCO1)Nc1ccc(Cl)cc1Cl` (configuration not stated), the call was inactive.
With `COc1ccc(CN(C2CCCC2)S(=O)(=O)c2ccc(-n3cnnn3)cc2)cc1OC`, the call was inactive.
As for `CC(C)C(=O)Nc1ccc2c(c1)C(=O)N(C)[C@@H]1CC[C@H](CC(=O)O)O[C@@H]1CO2`, the outcome was inactive.
In the case of `COc1cccc(CNC(=O)CCc2nnc3ccc(NCCCN4CCCC4=O)nn23)c1` it was “inactive”; in that of `O=C(c1cccnc1)N1C[C@H]2[C@@H](c3ccccc31)[C@H](CO)N2CC1CCCC1`, “inactive”; in that of `N#C[C@@H]1[C@H](c2ccccc2C2=CCCCC2)[C@@H](CO)N1S(=O)(=O)c1ccccc1`, “inactive”.
As for `O=C(Nc1ccccc1F)N1C[C@H]2[C@@H](c3ccccc31)[C@@H](CO)N2C(=O)C1CC1`, the molecule was classed as inactive.
On to `C[C@@H]1CN([C@@H](C)CO)C(=O)c2cc(NC(=O)CCCN(C)C)ccc2O[C@H]1CN(C)Cc1ccc(-c2ccccc2)cc1`, for which the outcome was inactive.
Regarding `CCOc1cccc(C(=O)Nc2ccc(N(CC)CC)cc2)c1`, the molecule was classed as inactive.
`CCc1nc2c(OCCc3cccc(OC)c3)cccn2c1N(C)C(=O)c1ccc(C)cc1`: the call was inactive.
In the case of `CC(C)(C)[S@@](=O)N1Cc2cc(C(=O)NCc3ccccc3F)nc(-c3cccc(-c4cncnc4)c3)c2[C@H]1CCO` it was “inactive”; in that of `CN1CCN(C(=O)c2cccc(-c3cnc4cnc(-c5ccccc5Oc5ccccc5)cn34)c2)CC1`, “inactive”; in that of `Cc1cc(C)n2ncc(C(=O)NCc3ccc(Cl)cc3)c2n1`, “inactive”.
In the case of `CN(C)c1ccc(-c2ccnc3c2CC(C)(C(=O)NCC2CC2)O3)cc1` (configuration not stated) it was “inactive”; in that of `COc1cccc(-c2ccc3c(c2)[C@H]2[C@H](CCN2S(=O)(=O)c2cccc(OC)c2)[C@H](CO)N3)c1`, “inactive”.
With `O=C(CC1Nc2ccccc2NC1=O)Nc1ccc2c(c1)OCO2` (configuration not stated), the call was inactive.
On to `COC(=O)C[C@H]1CC[C@@H]2[C@H](COc3ccc(NC(=O)Cc4cccs4)cc3C(=O)N2C)O1`, for which the molecule was classed as inactive.
